# Data reported in PubChem BioAssay (EPA / NIEHS).
# Values joined by “and” are separate entries in the source; they are usually repeats but may differ in a detail not shown here. Identical values can stand only once. Some compounds were tested as several samples or in several runs, with calls that do not always agree. Active and inactive are the calls of the source. The calls were made as follows: active = hit-call score of the fitted dose curve at least 0.9, where 1 is the maximum; inactive = score below 0.9.
# Legend:
# [1] = BSK_3C_VCAM1: BioMAP Diversity Plus: 3C Assay for Vascular cell adhesion molecule 1 (VCAM1) Biomarker Activity (AID 2282999); details: BioMAP 3C HUVEC, VCAM1 ELISA, cytokine-stimulated; actives raise or lower the signal
# Outline: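 Human umbilical vein endothelial cells (3C system), biomarker read by ELISA 24 h after dosing; bidirectional fit against DMSO baseline. Cytotoxicity tracked by SRB total-protein staining in parallel cultures at biomarker time.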
# [2] = BSK_3C_Proliferation: Cell Proliferation Assessment in the BioMAP Diversity Plus: 3C Assay (AID 2283006); details: primary human endothelial cells (HUVEC);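 as to AC50: potency may reflect either rise or fall in cell number versus DMSO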
# Outline: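 Subconfluent HUVEC (3C system) cultured with chemical; relative cell number read at 48 h by sulforhodamine B total-protein staining (0.1% SRB after 10% TCA fixation, 560 nm). Bidirectional fit relative to DMSO.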
# [3] = read-out: E-selectin (Homo sapiens) (UniProt P16581); assay: BSK_3C_Eselectin: BioMAP Diversity Plus: 3C Assay for Eselectin Biomarker Activity (AID 2283015); details: primary human endothelial cells (HUVEC); actives raise or lower the signal;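 as to outcome: cell surface E-selectin protein quantified by ELISA 24 h after dosing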
# Outline: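 ELISA read-out of E-selectin on endothelial monolayers after 24 h chemical treatment. Human umbilical vein primary cells served as the system, with DMSO defining baseline activity for bidirectional fitting.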
# [4] = read-out: Matrix Metallopeptidase 1 (MMP1), MMP1 (gene 4312); assay: BSK_BE3C_MMP1: BioMAP Diversity Plus: BE3C Assay for Matrix Metallopeptidase 1 (MMP1) Biomarker Activity (AID 2283024); details: primary human bronchial epithelial cells; actives raise or lower the signal
# Outline: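 Human primary bronchial epithelial cells (BE3C system) dosed for 24 h; MMP-1 quantified by ELISA. Bidirectional fit against DMSO; cytotoxicity tracked in parallel cultures by SRB total-protein staining.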
# [5] = BSK_3C_Vis: BioMAP Diversity Plus: 3C Assay for Morphology Visualization (AID 2283025); details: primary human endothelial cells (HUVEC);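 also: fitted both ways so gain or loss versus DMSO counts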;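 as to AC50: light microscopy image of cell morphology used as background control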
# Outline: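 Human umbilical vein endothelial cell morphology was inspected by light microscopy 24 h after chemical dosing; scored bidirectionally relative to DMSO.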
# [6] = BSK_BE3C_SRB: Viability Assessment in the BioMAP Diversity Plus: BE3C Assay (AID 2283028); details: primary human bronchial epithelial cells;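 as to AC50: fitted both ways so AC50 may mark signal gain or loss versus DMSO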
# Outline: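 Cells (human bronchial epithelial, primary) are treated with chemicals, and after 24 h the parallel cultures are fixed in 10% TCA. These are then stained with 0.1% SRB and read at 560 nm. Gain or loss of signal is fitted relative to DMSO.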
# [7] = read-out: Vascular endothelial growth factor receptor 2 (Homo sapiens) (UniProt P35968); assay: BSK_4H_VEGFRII: BioMAP Diversity Plus: 4H Assay for Vascular endothelial growth factor receptor 2 (VEGFR2) Biomarker Activity (AID 2283031); details: primary human endothelial cells (HUVEC); actives raise or lower the signal;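 as to AC50: cell-surface VEGFR2 protein level quantified by ELISA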
# Outline: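 ELISA read-out of VEGFRII in primary human umbilical vein endothelium, taken 24 h after chemical treatment. Responses are expressed relative to DMSO, with bidirectional fitting.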
# [8] = read-out: Human Leukocyte Antigen - DR isotype (HLADR), HLA-DRA (gene 3122); assay: BSK_BE3C_HLADR: BioMAP Diversity Plus: BE3C Assay for Human Leukocyte Antigen - DR isotype (HLADR) Biomarker Activity (AID 2283032); details: primary human bronchial epithelial cells; actives raise or lower the signal
# Outline: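 Human primary bronchial epithelial cells (BE3C system) exposed to compound for 24 hours; cell-surface HLA-DR measured by ELISA, fitted bidirectionally relative to DMSO. Total protein by SRB in parallel cultures tracked cytotoxicity.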
# [9] = read-out: Vascular cell adhesion molecule 1 (VCAM1), VCAM1 (gene 7412); assay: BSK_4H_VCAM1: BioMAP Diversity Plus: 4H Assay for Vascular cell adhesion molecule 1 (VCAM1) Biomarker Activity (AID 2283033); details: primary human endothelial cells (HUVEC); actives raise or lower the signal
# Outline: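 Primary human umbilical vein endothelial cells, 4H stimulation system, treated for 24 h; cell-surface VCAM-1 quantified by ELISA. Bidirectional fitting against DMSO; cytotoxicity tracked by SRB total-protein staining in parallel cultures.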
# [10] = read-out: Interferon-gamma inducible Protein 10 (IP10), CXCL10 (gene 3627); assay: BSK_BE3C_IP10: BioMAP Diversity Plus: BE3C Assay for Interferon-gamma inducible Protein 10 (IP10) Biomarker Activity (AID 2283034); details: primary human bronchial epithelial cells; actives raise or lower the signal
# Outline: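 Primary human bronchial epithelial cells, with IP-10 measured by ELISA 24 hours after chemical dosing. Bidirectional fit against DMSO; cytotoxicity checked by SRB total protein staining in parallel cultures.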
# [11] = read-out: Transforming growth factor beta 1 (TGFb1), TGFB1 (gene 7040); assay: BSK_BE3C_TGFb1: BioMAP Diversity Plus: BE3C Assay for Transforming growth factor beta 1 (TGFb1) Biomarker Activity (AID 2283036); details: primary human bronchial epithelial cells; actives raise or lower the signal
# Outline: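 Primary human bronchial epithelial cells dosed with chemical; TGF-b1 measured by ELISA 24 h after dosing. Bidirectional curve fitting against DMSO negative control; SRB total-protein staining in parallel cultures gauged cytotoxicity.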
# [12] = read-out: Urokinase-type plasminogen activator receptor (uPAR), PLAUR (gene 5329); assay: BSK_BE3C_uPAR: BioMAP Diversity Plus: BE3C Assay for Urokinase-type plasminogen activator receptor (uPAR) Biomarker Activity (AID 2283039); details: primary human bronchial epithelial cells; actives raise or lower the signal;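 as to outcome: uPAR protein level measured by ELISA on the cells; cells exposed to compound for one day before measurement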
# Outline: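 Primary human bronchial epithelial cells dosed for 24 h; uPAR quantified by ELISA with bidirectional fitting against DMSO. Overt cytotoxicity assessed in parallel cultures by SRB total-protein staining (0.1% SRB, 560 nm).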
# [13] = read-out: Interleukin-6 (IL6), IL6 (gene 3569); assay: BSK_CASM3C_IL6: BioMAP Diversity Plus: CASM3C Assay for Interleukin-6 (IL6) Biomarker Activity for (AID 2283040); details: primary human coronary artery smooth muscle cells; actives raise or lower the signal
# [14] = read-out: Monocyte Chemoattractant Protein-1 (MCP1), CCL2 (gene 6347); assay: BSK_CASM3C_MCP1: BioMAP Diversity Plus: CASM3C Assay for Monocyte Chemoattractant Protein-1 (MCP1) Biomarker Activity (AID 2283046); details: primary human coronary artery smooth muscle cells; actives raise or lower the signal
# [15] = read-out: Interleukin-1 alpha (IL1a), IL1A (gene 3552); assay: BSK_LPS_IL1a: BioMAP Diversity Plus: LPS Assay for Interleukin-1 alpha (IL1a) Biomarker Activity (AID 2283080); details: primary human HUVEC with PBMC; actives raise or lower the signal
# Outline: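 ELISA read-out of IL-1 alpha from a human primary vascular co-culture (endothelium plus PBMC) under LPS, sampled 24 hours post-dosing. Activity was fitted in both directions relative to DMSO controls.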
# [16] = read-out: Monocyte Chemoattractant Protein-1 (MCP1), CCL2 (gene 6347); assay: BSK_LPS_MCP1: BioMAP Diversity Plus: LPS Assay for Monocyte Chemoattractant Protein-1 (MCP1) Biomarker Activity (AID 2283081); details: primary human HUVEC with PBMC; actives raise or lower the signal;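 as to AC50: secreted MCP-1 protein quantified by ELISA in culture supernatant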
# Outline: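 Human endothelial–PBMC co-cultures were dosed with chemical, then LPS-driven MCP-1 levels were quantified by ELISA at 24 h. Activity in either direction was fitted versus DMSO negative control.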
# [17] = BSK_LPS_PGE2: BioMAP Diversity Plus: LPS Assay for Prostaglandin E2 (PGE2) Biomarker Activity (AID 2283082); details: primary human HUVEC with PBMC; actives raise or lower the signal;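 as to AC50: secreted prostaglandin E2 measured by ELISA in LPS-stimulated co-culture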
# Outline: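 HUVEC plus human PBMC co-culture stimulated with LPS; secreted PGE2 quantified by ELISA 24 h after chemical dosing. Activity fitted bidirectionally against DMSO baseline; parallel SRB staining (0.1% SRB after 10% TCA fixation, 560 nm) flags overt cytotoxicity.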
# [18] = read-out: Tumor necrosis factor (Homo sapiens) (UniProt P01375); assay: BSK_LPS_TNFa: BioMAP Diversity Plus: LPS Assay for Tumour Necrosis Factor alpha (TNFa) Biomarker Activity (AID 2283085); details: primary human HUVEC with PBMC; actives raise or lower the signal
# Outline: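 Human umbilical vein endothelial cells co-cultured with PBMC and stimulated with LPS. TNFa was measured by ELISA 24 h after chemical dosing, fitted bidirectionally relative to DMSO.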
# [19] = read-out: Monocyte Chemoattractant Protein-1 (MCP1), CCL2 (gene 6347); assay: BSK_SAg_MCP1: BioMAP Diversity Plus: SAg Assay for Monocyte Chemoattractant Protein-1 (MCP1) Biomarker Activity (AID 2283090); details: primary human HUVEC with PBMC; actives raise or lower the signal
# Outline: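 MCP-1 levels in the endothelial–PBMC SAg co-culture were quantified by ELISA at 24 h post-dosing; both increases and decreases versus DMSO scored. Cytotoxicity monitored by SRB total protein in parallel cultures.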
# [20] = read-out: Monokine induced gamma interferon (MIG), CXCL9 (gene 4283); assay: BSK_SAg_MIG: BioMAP Diversity Plus: SAg Assay for Monokine induced gamma interferon (MIG) Biomarker Activity (AID 2283092); details: primary human HUVEC with PBMC; actives raise or lower the signal
# Outline: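 ELISA readout of MIG/CXCL9; primary human umbilical vein endothelial cells co-cultured with peripheral blood mononuclear cells; 24 h post-dose; gain/loss fit vs DMSO baseline.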
# Chain of E-selectin (Homo sapiens) (P16581 whole entry, looked up): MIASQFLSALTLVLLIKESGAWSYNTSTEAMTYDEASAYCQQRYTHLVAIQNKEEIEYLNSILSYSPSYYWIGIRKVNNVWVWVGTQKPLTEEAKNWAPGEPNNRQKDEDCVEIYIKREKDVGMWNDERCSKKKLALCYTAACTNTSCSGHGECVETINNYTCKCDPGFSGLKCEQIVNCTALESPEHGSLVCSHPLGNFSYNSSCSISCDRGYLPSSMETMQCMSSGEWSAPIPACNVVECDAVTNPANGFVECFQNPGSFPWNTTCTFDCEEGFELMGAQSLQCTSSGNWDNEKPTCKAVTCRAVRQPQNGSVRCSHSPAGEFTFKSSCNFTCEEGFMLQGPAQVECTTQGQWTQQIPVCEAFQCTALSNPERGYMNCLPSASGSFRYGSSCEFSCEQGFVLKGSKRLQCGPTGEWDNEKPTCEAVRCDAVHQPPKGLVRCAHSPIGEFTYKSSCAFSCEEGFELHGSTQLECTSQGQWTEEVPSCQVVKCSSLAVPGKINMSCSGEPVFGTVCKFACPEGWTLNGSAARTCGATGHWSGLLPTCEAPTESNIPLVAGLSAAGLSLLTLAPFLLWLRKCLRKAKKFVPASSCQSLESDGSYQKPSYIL
# Chain of Tumor necrosis factor (Homo sapiens) (P01375 whole entry, looked up): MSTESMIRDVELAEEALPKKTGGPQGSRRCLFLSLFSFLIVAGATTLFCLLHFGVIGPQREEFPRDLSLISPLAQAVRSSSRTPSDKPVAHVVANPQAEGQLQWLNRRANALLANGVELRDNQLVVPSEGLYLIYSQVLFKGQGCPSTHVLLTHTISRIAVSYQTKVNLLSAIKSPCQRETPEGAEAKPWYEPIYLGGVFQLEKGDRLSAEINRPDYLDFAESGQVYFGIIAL
structure (smiles),measurement,setting,value
Cc1ccc(OP(=O)(Oc2ccc(C)cc2)Oc2ccc(C)cc2)cc1 (tested in a mixture with another compound),outcome,[1],inactive
same,AC50,[2],7.47 µM (active)
same,outcome,[3],inactive
same,AC50,[4],3.35 µM (active)
same,AC50,[5],37.5 µM (active)
same,outcome,[6],inactive
same,outcome,[7],inactive
same,outcome,[8],inactive
same,outcome,[9],inactive
same,outcome,[10],inactive
same,outcome,[11],inactive
same,AC50,[12],4.16 µM (active)
same,outcome,[13],inactive
same,outcome,[14],inactive
same,AC50,[15],4.74 µM (active)
same,outcome,[16],inactive
same,outcome,[17],inactive
same,outcome,[18],inactive
same,AC50,[19],20 µM (active)
same,outcome,[20],inactive
O=C(O)CCCc1ccc(N(CCCl)CCCl)cc1,AC50,[1],31.8 µM (active) and 28.7 µM (active)
same,AC50,[2],12.1 µM (active) and 6.56 µM (active)
same,AC50,[3],20 µM (active)
same,outcome,[4],inactive
same,AC50,[5],38.9 µM (active) and 38.6 µM (active)
same,outcome,[6],inactive
same,outcome,[7],inactive
same,AC50,[8],22 µM (active) and 29.6 µM (active)
same,AC50,[9],27.1 µM (active) and 25.4 µM (active)
same,AC50,[10],16.2 µM (active) and 20 µM (active)
same,AC50,[11],20 µM (active)
same,outcome,[11],inactive
same,outcome,[12],inactive
same,AC50,[13],15.8 µM (active) and 20 µM (active)
same,AC50,[14],24 µM (active) and 20 µM (active)
same,AC50,[15],34.8 µM (active) and 20 µM (active)
same,AC50,[16],20 µM (active)
same,outcome,[17],inactive
same,AC50,[18],26.5 µM (active)
same,outcome,[18],inactive
same,AC50,[19],20 µM (active) and 27.2 µM (active)
same,outcome,[20],inactive
CNC(=O)Oc1cc(C)c(SC)c(C)c1,AC50,[1],20 µM (active)
same,AC50,[2],13 µM (active)
same,AC50,[3],20 µM (active)
same,outcome,[4],inactive
same,outcome,[5],inactive
same,outcome,[6],inactive
same,outcome,[7],inactive
same,outcome,[8],inactive
same,AC50,[9],20 µM (active)
same,outcome,[10],inactive
same,outcome,[11],inactive
same,outcome,[12],inactive
same,outcome,[13],inactive
same,outcome,[14],inactive
same,outcome,[15],inactive
same,outcome,[16],inactive
same,AC50,[17],11.8 µM (active)
same,outcome,[18],inactive
same,outcome,[19],inactive
same,outcome,[20],inactive
O=[N+]([O-])O,outcome,[1],inactive
same,outcome,[2],inactive
same,outcome,[3],inactive
same,outcome,[4],inactive
same,outcome,[6],inactive
same,outcome,[7],inactive
same,outcome,[8],inactive
same,outcome,[9],inactive
same,outcome,[10],inactive
same,outcome,[12],inactive
same,outcome,[13],inactive
same,outcome,[14],inactive
same,outcome,[15],inactive
same,outcome,[16],inactive
same,outcome,[17],inactive
same,outcome,[18],inactive
same,outcome,[19],inactive
same,outcome,[20],inactive
CC(C)CCCCCCCOP(=O)(Oc1ccccc1)Oc1ccccc1,AC50,[1],11.2 µM (active)
same,AC50,[2],10.1 µM (active)
same,AC50,[3],20 µM (active)
same,outcome,[4],inactive
same,AC50,[5],5.61 µM (active)
same,AC50,[6],32.6 µM (active)
same,AC50,[7],10.9 µM (active)
same,AC50,[8],13.9 µM (active)
same,AC50,[9],25.1 µM (active)
same,AC50,[10],28 µM (active)
same,outcome,[11],inactive
same,outcome,[12],inactive
same,outcome,[13],inactive
same,outcome,[14],inactive
same,AC50,[15],27.3 µM (active)
same,AC50,[16],20 µM (active)
same,AC50,[17],13.6 µM (active)
same,AC50,[18],30.4 µM (active)
same,AC50,[19],20 µM (active)
same,AC50,[20],35 µM (active)
CC(=O)/C=C/c1ccccc1,AC50,[1],20 µM (active)
same,AC50,[2],23.2 µM (active)
same,outcome,[3],inactive
same,outcome,[4],inactive
same,outcome,[5],inactive
same,outcome,[6],inactive
same,outcome,[7],inactive
same,AC50,[8],3.97 µM (active)
same,outcome,[9],inactive
same,outcome,[10],inactive
same,outcome,[11],inactive
same,outcome,[12],inactive
same,outcome,[13],inactive
same,AC50,[14],104 nM (active)
same,AC50,[15],20 µM (active)
same,outcome,[16],inactive
same,outcome,[17],inactive
same,outcome,[18],inactive
same,outcome,[19],inactive
same,outcome,[20],inactive
